An excerpt weighted towards active compounds, which were near 8.1% of everything screened.
SW480 rereplic: A quantitative high throughput screen for small molecules that induce DNA re-replication in SW480 colon adenocarcinoma cells; Potency, µM (highest dose often 46.1 µM), for the others: top-dose re-replication activation, hits mostly activators; AID 624297, 2012; 1.8% of 340,000 active; SW480 DNA re-replication, Hoechst DNA content imaging, 48 h; also: % of control where 0% means no effect; nearly all actives have a fitted effect of over 55% in size
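Compounds, transferred as 23 nL by pin tool, were incubated with cells for 48 hr; DNA content per nucleus was then quantified by Hoechst staining and fluorescence plate imaging.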
KB-3-1 tox: qHTS assay for MDR1-selective chemotherapeutics: Primary screen using the parental adenocarcinoma cell KB-3-1 | KB-3-1 viability, CellTiter-Glo ATP luminescence, 72 h | Potency, µM (titrated, usually from 46.1 µM), most hits filed as cytotoxic | 1.4% of 400,000 active | AID 1347075, 2019; also: % is scaled to controls: 0 for no effect and ±100 for the full control effect; nearly all actives have a fitted effect of over 60% in size
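Cells are dispensed, compounds pinned in, plates held at 37 °C for 72 h, then CellTiter-Glo is added and luminescence read after 10 minutes. Cell line: parental KB-3-1 in phenol-red-free DMEM, 10% FBS.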
ELG1 repair inh: qHTS screen for small molecules that inhibit ELG1-dependent DNA repair in human embryonic kidney (HEK293T) cells expressing luciferase-tagged ELG1; AID 504467, 2011; HEK293T ELG1-luciferase reporter, luminescence, 16 h; DNA damage induced by 5-fluorouridine; Potency, µM (series often up to 46.1 µM), for the others: at the highest dose activity change, negative = inhibition, hits mostly inhibitors; 2.3% of 330,000 active; also: % is scaled to controls: 0 for no effect and ±100 for the full control effect; nearly all actives have a fitted effect of over 55% in size
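In this reporter screen, reduction of luminescence relative to DMSO vehicle indicated activity. Compounds and 5-fluorouridine were added together to 2,000 cells per well, incubated for 16 hr at 37 °C, then developed with ONE-Glo.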
MCF10A rerep: A quantitative high throughput screen for small molecules that induce DNA re-replication in MCF 10a normal breast cells; MCF 10A DNA re-replication, Hoechst nuclear intensity, 48 h; Potency, µM (doses to about 46.1 µM), for the others: at the top dose activity, positive = re-replication, actives largely listed as activators; 2.9% of 350,000 active; AID 624296, 2012; also: % of control where 0% means no effect; nearly all actives have a fitted effect of over 50% in size
KB-V1 cytotox: qHTS assay for MDR1-selective chemotherapeutics: Primary screen using the drug-selected MDR subline cells KB-V1. KB-V1 MDR cells viability, CellTiter-Glo, 72 h. Potency, µM (top dose mostly 46.1 µM), hits mostly cytotoxic. 3.4% of 400,000 active. AID 1347076, 2019; also: % is scaled to controls: 0 for no effect and ±100 for the full control effect; nearly all actives have a fitted effect of over 60% in size
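Cytotoxicity toward P-gp-expressing KB-V1 cells was determined as loss of CellTiter-Glo luminescence after 72 h at 37 degrees C. Compounds were tested in quantitative HTS format across a concentration range, with curves fitted to normalized data.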
Numbers without * were called inactive; i = inactive; ? = inconclusive; · = no result shown; ! = a repeat was not active; [ ] = another dose, or the depositor's remark. Calls follow the shape of the dose curve; as a rule, active = well fitted curve in the direction sought with a large enough effect; inconclusive = small, poorly fitted or top-dose-only effect, or another doubt; inactive = no such curve, though single readings can be large; an effect the other way counts as inactive or inconclusive. Potency is read from the fitted curve at half-maximal effect.

SMILES	SW480 rereplic	KB-3-1 tox	ELG1 repair inh	MCF10A rerep	KB-V1 cytotox
C[C@H](NC(=O)c1nc[nH]c1C(=O)N[C@@H](CCCCNC(=O)OC(C)(C)C)C(=O)OC(C)(C)C)c1ccccc1	?	?	?	23%	21µM*
Cc1ccc(S(=O)(=O)Nc2cc(-c3nn(C)c(=O)c4ccccc34)ccc2N2CCOCC2)cc1	16µM*	i	?	?	i
CC(=O)N(Cc1c(C)nn(-c2ccccc2)c1Cl)c1ccc(Cl)cc1	-5%	i	-3%	14%	?
Cc1ccc(NC(=O)COC(=O)c2cccc3c2C(=O)c2ccccc2C3=O)c(C)c1	?	i	10µM*	?	?
CCCc1nc2ccc(C(=O)OC)cn2c1Cc1ccc(C)cc1	·	i	·	·	i
O=S(=O)(Nc1cc(Sc2ncn[nH]2)c(O)c2ccccc12)c1ccccc1	10µM*	i	23µM*	1µM*	i
O=C(OCC(=O)N1CCCCCC1)c1ccc(S(=O)(=O)N2CCOCC2)cc1	-18%	i	3%	5%	i
COc1cccc(Nc2nc(N)nc(CCl)n2)c1	15µM*	i	?	18µM*	i
O=[N+]([O-])c1ccc(O)c(C=Nc2ccc3nc(-c4ccccc4)[nH]c3c2)c1	0%	i	?	?	i
COc1ccccc1N(C)S(=O)(=O)c1ccc(C)c(C(=O)NC(C)c2ccccn2)c1 (configuration not stated)	4%	i	-3%	14%	9.2µM*
O=C(CC1NCCNC1=O)Nc1ccc(F)c(Cl)c1 (configuration not stated)	·	i	·	·	i
COc1ccc(CCNC(=O)c2ccc(CS(=O)(=O)c3ccc(C)cc3)o2)cc1OC	-4%	?	16µM*	26%	4.6µM*!
CN(C)S(=O)(=O)c1cccc(NC(=O)CCNC(=O)Nc2ccccc2)c1	-13%	i	-17%	5%	i
CCOC(=O)c1[nH]ncc1CN1CCN(Cc2ccc(C)cc2)C(CCO)C1 (configuration not stated)	-47%	i	-4%	-1%	i
CC(=O)N1CCN(Cc2nc3cc(NC(=O)c4ccc(Cl)cc4)ccc3n2C)CC1	3%	i	21µM*	5%	?
CCOC(=O)c1cc(NC(=O)c2ccc(F)cc2)c(=O)n2c1oc1ccc(Cl)cc12	·	i	·	·	i
C=CC[C@@H](CC(=O)OC(C)(C)C)C(=O)OC[C@@H]1CCCN1C(=O)[C@@H](CC=C)CC(=O)N[C@@H](CO)Cc1ccccc1	-11%	i	0%	-3%	i
Cc1ccc(S(=O)(=O)c2cc3ccccc3oc2=O)cc1	-10%	?	-1%	?	i
CCOc1cc(C(=O)CSc2nnc(CNc3ccc(Cl)cc3)o2)ccc1NC(=O)CC	11%	?	?	?	21µM*
CC1=Nc2ccccc2/C1=C/c1sc(=N)n(-c2nccs2)c1O	11%[9.22 µM]	7.3µM*	?	?	i
Cc1cc(C)n(-c2nc(Nc3ccccc3C(F)(F)F)nc(-n3nc(C)cc3C)n2)n1	?	i	13µM*	?	0.92µM*
CSc1ncccc1C(=O)OCC(=O)Nc1ccc(S(=O)(=O)N2CCCC2)cc1	-5%	i	-4%	-1%	i
COc1cc(/C=C2\C(=O)ON=C2c2ccccc2)cc(Br)c1O	?	?	-1%	?	?
COc1ccc(Nc2nc3ccccc3n3cnnc23)cc1	-1%	i	?	?	13µM*
C=CCn1c(SCC(=O)Nc2ccc3c(c2)OCCO3)nc2cc(C(=O)O)ccc2c1=O	-7%	i	7%	-4%	?
SMILES	SW480 rereplic	KB-3-1 tox	ELG1 repair inh	MCF10A rerep	KB-V1 cytotox
Cc1ccc(O)c(N=CC2=C(O)c3ccccc3C2=O)c1	?	i	?	?	i
CCOc1ccccc1C(=O)NC(C(=O)NCCc1ccccn1)C(C)C (configuration not stated)	-2%	·	-12%	-6%	·
COc1cc(N=C2C(=O)N3c4c(cccc42)C(C)=CC3(C)C)cc(OC)c1	21µM*	i	1%	16%	?
Cc1ccc(/C=C2/Sc3ccc(C(=O)N4CCN(c5ccccn5)CC4)cc3NC2=O)cc1	20%	i	-19%	8.2µM*	i
FC(F)(F)c1cnc(NNC(=S)Nc2ccc(Cl)cc2)c(Cl)c1	?	?	?	15µM*	i
N#CC1=C(C2CC2)CC(c2ccccc2)C(C#N)=C1N (configuration not stated)	3%	i	?	2%	23µM*
CC(C)(C)c1ccc(C(=O)N2CCN(CCNC(=O)C(=O)NCc3ccc(Cl)cc3)CC2)cc1	?	?	12µM*	?	i
O=C(O)c1ccc(N/N=C/c2ccc(-c3ccccc3Cl)o2)cc1	16µM*	i	?	?	i
Cc1ccc(Nc2nc(-c3sc(NC(=O)c4ccco4)nc3C)cs2)cc1	-8%	i	10µM*	-18%	i
CC(Sc1nc2ccccc2[nH]1)C(=O)NC1CCCCC1C (configuration not stated)	-4%	i	3%	3%	?
CCOC(=O)C1(CCOc2ccccc2)CCN(Cc2ccccc2O)CC1	-84%[1.84 µM]	i	·	13%	i
c1ccc(-c2nnc(CSc3nc4ccccc4[nH]3)o2)cc1	0%	i	0%	15%	13µM*
Cc1ccc(C=Nc2ccccc2C(N)=O)cc1	?	7.3µM*	?	12µM*	5.8µM*
COc1ccc(S(=O)(=O)N2c3ccccc3OCC2C(C)(C)C)cc1 (configuration not stated)	1%	i	-54%	-4%	i
CCOc1cccc2sc(NC(=O)CS(=O)(=O)c3ccc(C)cc3)nc12	·	i	·	·	i
COc1cccc(Nc2nc(Nc3ccc(Cl)c(C(=O)O)c3)nc(C)c2[N+](=O)[O-])c1	-13%	i	16%	12%	i
CCCc1nc2c(s1)CCc1onc(-c3ccc(Cl)cc3)c1-2	0%	i	-7%	?	i
COc1cc(C#CC#CCN2CCCCC2)ccc1O	?	i	?	?	10µM*
O=C(Nc1nccs1)c1cc(N2CCOCC2)nc2ccccc12	1%	i	18µM*	9%	i
Cc1ccc(N(C(=O)Cn2nnc3ccccc32)C(C(=O)NC2CCCCC2)c2cn(C)nc2C)cc1 (configuration not stated)	1%	i	?	-5%	i
COc1cc(-c2cc(O)c(-c3ccc4ccccc4n3)c(=O)[nH]2)cc(OC)c1OC	21µM*	?	·	12µM*	?
S=c1[nH]ccc2ccccc12	-4%	i	·	-1%	i

Screening results (PubChem)
